Hit rate of the full screen: of about 310,000 compounds, about 14,000 (4.5%) showed an effect of 50% or more. Effects have a minus sign here. Shown is part of a subset that was picked to be rich in strong results.
biological target: human ether-à-go-go-related gene (hERG) potassium channel (human, UniProt Q12809); experiment: primary screen, population patch clamp on CHO cells stably expressing hERG; higher = less effect of the substance
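Also: peak tail current of the secondary pulse compared with the same well before compound.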

Chain of human ether-à-go-go-related gene (hERG) potassium channel (Q12809 whole entry, looked up): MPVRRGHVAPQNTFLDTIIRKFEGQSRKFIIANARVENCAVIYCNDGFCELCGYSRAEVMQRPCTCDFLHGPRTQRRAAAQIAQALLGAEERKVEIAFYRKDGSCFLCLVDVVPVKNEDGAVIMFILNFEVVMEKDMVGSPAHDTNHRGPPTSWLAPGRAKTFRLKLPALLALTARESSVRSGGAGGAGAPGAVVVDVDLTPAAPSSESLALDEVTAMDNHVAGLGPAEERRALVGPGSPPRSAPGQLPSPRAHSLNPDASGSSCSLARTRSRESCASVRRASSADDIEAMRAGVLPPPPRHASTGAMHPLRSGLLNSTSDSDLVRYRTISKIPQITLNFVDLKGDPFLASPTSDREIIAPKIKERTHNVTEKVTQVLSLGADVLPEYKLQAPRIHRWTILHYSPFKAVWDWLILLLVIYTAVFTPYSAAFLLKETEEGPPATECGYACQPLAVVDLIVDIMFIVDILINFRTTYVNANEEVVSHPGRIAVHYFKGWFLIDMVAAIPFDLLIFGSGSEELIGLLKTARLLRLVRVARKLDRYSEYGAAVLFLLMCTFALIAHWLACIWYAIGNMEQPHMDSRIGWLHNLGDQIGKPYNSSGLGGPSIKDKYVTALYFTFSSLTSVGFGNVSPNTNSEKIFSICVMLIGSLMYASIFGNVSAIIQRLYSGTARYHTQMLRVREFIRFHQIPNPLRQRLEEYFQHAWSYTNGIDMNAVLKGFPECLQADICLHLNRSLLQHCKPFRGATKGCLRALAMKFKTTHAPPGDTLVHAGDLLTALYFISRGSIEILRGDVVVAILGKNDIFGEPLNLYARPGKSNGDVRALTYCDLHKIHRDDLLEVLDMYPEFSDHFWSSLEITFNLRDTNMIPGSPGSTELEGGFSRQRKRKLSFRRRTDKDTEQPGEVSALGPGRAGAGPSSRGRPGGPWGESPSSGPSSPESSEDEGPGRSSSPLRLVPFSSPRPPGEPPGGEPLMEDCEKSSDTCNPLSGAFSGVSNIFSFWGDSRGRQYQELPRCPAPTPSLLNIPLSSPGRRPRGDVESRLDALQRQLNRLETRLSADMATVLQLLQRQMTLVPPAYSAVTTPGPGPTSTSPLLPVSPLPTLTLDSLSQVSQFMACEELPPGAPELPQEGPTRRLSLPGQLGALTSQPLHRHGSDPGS

Compound | hERG current change (%, negative = inhibition) at 10uM [%]
COc1ccc(C2(C)ON(c3ccccc3C(F)(F)F)C2=O)cc1 (stereo not drawn) | 5.36
CCN(CC)CCn1c2ccc(Cl)cc2c2nc(C)sc21.Cl | -68.2
Cc1cccc(NCC(=O)N/N=C\c2cccc(Oc3ccccc3)c2)c1 | 20.1
O=C(NCC1CCCO1)c1nc2c(nnn2Cc2ccccc2Cl)c(=O)[nH]1 (stereo not drawn) | -0.506
CC(NC(=S)NC1CCCCC1)c1ccc(C(C)(C)C)cc1 (stereo not drawn) | 10.6
COc1ccccc1C(=O)Nc1ccccc1SC | -20.3
O=C(CCCc1c[nH]c2ccccc12)N[C@@H](Cc1c[nH]c2ccccc12)C(=O)O | 18.9
Cc1c(C(=O)Nc2ccc(F)c(F)c2)oc2ccc(S(=O)(=O)N3CCCCC3)cc12 | -0.731
O=C(Cn1nc(-c2ccccc2)ccc1=O)N1CCCCC1 | -61.6
Cc1nc2ccc(S(=O)(=O)NCC(=O)NCCc3ccc(Cl)cc3)cc2s1 | 28.3
CC1(C)Cc2c(c(N3CCCC3)nc3sc4c(N5CCNCC5)ncnc4c23)CO1 | -35.2
Cc1cc(C)c(-n2c(C)cc(/C=C3/NC(=O)NC3=O)c2C)c(C)c1 | -9.75
CCC(=O)c1ccccc1OCCN1CCN(Cc2ccccc2)CC1.O=C(O)C(=O)O | -59.1
O=C1CN(CC(=O)Nc2ccc(SC(F)F)cc2)CCN1 | -32.6
CNC(=O)C(C)Sc1ccc(S(=O)(=O)N2CCOCC2)cn1 (stereo not drawn) | -0.356
CC(=O)N(CN1C(=O)c2ccccc2C1=O)c1cccc(C)c1 | 4.43
O=C(CN1CCN(c2ccc(Cl)cc2[N+](=O)[O-])CC1)N1CCOCC1 | -33.6
CCOC(=O)C1(CCc2ccccc2)CCN(C(=O)Cc2nonc2C)CC1 | -21.4
CCN1CCCC1CNC(=O)c1cc2c(-c3cccc(OC)c3)nn(C)c2s1 (stereo not drawn) | -46.3
c1ccc(-c2noc(CC3CCCCC3)n2)nc1 | 6.32
N=c1c2c3c(sc2nc2n1CCC2)CCCC3 | -28.9
O=C(O)C(=O)O.O=C(c1ccccc1)c1ccc(OCCCN2CCCCC2)cc1 | -66.4
Cn1c(SCc2ccc([N+](=O)[O-])cc2)nnc1-c1ccncc1 | -52

Compound | hERG current change (%, negative = inhibition) at 10uM [%]
CCN(Cc1ccccc1)S(=O)(=O)c1ccc(C(=O)N(CCCN(C)C)c2nc3c(C)c(C)ccc3s2)cc1.Cl | -3.58
COc1cccc(CN2CCN(Cc3cccc(Br)c3)CC2)c1OC.O=C(O)C(=O)O | -21.2
O=C(NCC(=O)N(CCc1ccccc1)C(C(=O)NC1CCCCC1)c1ccncc1)c1ccco1 (stereo not drawn) | -54.6
O=c1[nH]c(C2CCN(S(=O)(=O)c3ccccc3)CC2)nc2c1nnn2Cc1c(F)cccc1Cl | -2.84
COCCCNC(=O)c1ccc(N(C)S(=O)(=O)c2ccc(OC)cc2)cc1 | -20.6
CCN(CC)S(=O)(=O)c1ccc(-c2nnc(SCC(N)=O)n2CC)cc1 | 35.8
Cn1c(=O)c2c(ncn2CC(O)CNc2ccc(F)cc2)n(C)c1=O (stereo not drawn) | 1.35
O=C(CNC(=O)c1cccs1)c1ccc(Br)cc1 | 12.2
COc1ccc(C(=O)N2CCCC(CNC(=O)c3ccc(F)cc3)C2)cc1OC (stereo not drawn) | 3.14
CCOC(=O)C1(CCOC)CCN(C(=O)Cc2ccc3ccccc3c2)CC1 | -0.72
COc1cc(OC)cc(-c2nnc(SCc3cccc(C(=O)O)c3)o2)c1 | 8.29
O=C(NCCCN1CCCCC1)C1(S(=O)(=O)c2ccc(Cl)cc2)CC1 | -32.3
CCOc1ccc(N(C)S(=O)(=O)c2ccc(-c3ccc(=O)[nH]n3)s2)cc1 | -15.6
Cc1cccn2c(=O)c3cc(C#N)c(=NC(=O)c4cccs4)n(CC(C)C)c3nc12 | -11.5
CC1CCC(NC(=O)CN2CCC(n3nnc4cc(F)ccc43)CC2)CC1 (stereo not drawn) | -58.4
O=[N+]([O-])c1ccc(CN2CCN(c3nc4ccccc4s3)CC2)cc1 | -1.07
COc1ccc2[nH]c(CN3CCC(CO)(CCOc4ccccc4)CC3)c(C)c2c1 | -45.3
C=CCn1c(=O)c2ccccc2n2c(SCc3c(C(=O)OCC)oc4ccccc34)nnc12 | -56.1
CN(C)CCNC(=O)c1nn(C)c2c1CCc1ccccc1-2 | -12.4
CCOC(=O)C1(CCc2ccccc2)CCN(Cc2ccc(NC(C)=O)cc2)CC1 | -76.6
O=C(N/C(=C/c1cccc([N+](=O)[O-])c1)C(=O)N1CCCC1)c1ccccc1 | -46
COc1ccc(CCNC(=O)c2cc([N+](=O)[O-])ccc2N2CCOCC2)cc1 | -33

Reference: article PMC4336329 (PLoS ONE, 2015)
